Screens: PubChem, National Center for Advancing Translational Sciences (NCATS)
HCV inhibitor: inhibitors of hepatitis C virus infection; Huh7.5.1 HCVcc-Cre infection, luciferase reporter, 44 h; Potency, µM (series often up to 41.8 µM), usual class: inhibitors; 3.4% of 340,000 active; AID 651820
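1,000 cells/well; 4 h culture; + compound; + HCVcc-Cre (~0.5 moi); 44 h; luciferase substrate, RT 15 min; read 15 sec.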
Pf growth 48h: inhibits P. falciparum growth in the first generation, 48 h | P. falciparum luciferase growth in erythrocytes, 48 h | Potency, µM (highest dose often 28.7 µM), most hits filed as inhibitors | 5.9% of 310,000 active
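A one-generation exposure of luciferase-tagged malaria parasites in RPMI 1640/Albumax erythrocyte culture, 37 C and 5% CO2. Inhibition is inferred from decreased luminescence after adding detection reagent.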
AMA1-RON2 inh: AMA1-RON2 (P. falciparum) interaction inhibition | AlphaScreen AMA1-biotinylated RON2 peptide binding | Potency, µM (doses to about 58.2 µM), actives largely listed as inhibitors | 0.2% of 360,000 active; note: nearly all actives have a fitted effect of over 45% in size
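AMA1 (3D7) with his tag at 25 nM final met compounds first, then biotinylated RON2 peptide at 25 nM; detection used donor plus acceptor beads, 10 µg/mL apiece, read by AlphaScreen after 30 min at room temperature.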
Pf growth 96h: inhibits malaria parasite growth, 96 h; P. falciparum luciferase reporter growth, 96 h; Potency, µM (highest dose often 28.7 µM), usual class: inhibitors; 6.9% of 320,000 active
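Cell-based qHTS: luciferase-tagged P. falciparum in erythrocytes (2% hematocrit, 0.05% parasitemia final) incubated with compounds for 96 hours, 37 C, 5% CO2; luciferase detection reagent then added and luminescence measured.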
Each line names hits and unclear results; the compound was inactive in the other large screens. Compounds with a hit are over-represented: about 11% of the library has one in this group of screens. Calls come from the whole dose curve; as a rule, active = well fitted curve in the direction sought with a large enough effect; inconclusive = small, poorly fitted or top-dose-only effect, or another doubt; inactive = no such curve, though single readings can be large; an effect the other way counts as inactive or inconclusive.

OCC1(CCc2ccccc2)CCN(C/C=C/c2ccccc2)CC1	Pf growth 48h inconclusive
CC(=O)c1ccc(NC(=O)C2Cc3ccccc3CN2C(=O)c2ccccc2)cc1 (stereo not given)	Pf growth 96h 14.7µM
CCCC(=O)N(Cc1cc(=O)[nH]c2ccccc12)c1ccccc1OC	Pf growth 48h 7.38µM, Pf growth 96h 11.7µM
Cc1oc(-c2ccccc2F)nc1CSCC(=O)NC1CCCC1	HCV inhibitor inconclusive, Pf growth 96h 1.47µM
COc1ccc(OC)c(NC(=O)Cc2nn(C)c(=O)c3ccccc23)c1	none
O=C(Nc1cccc(NC(=O)c2ccco2)c1)c1cccc(Br)c1	none
CCC(=O)Nc1nc(C)c(-c2csc(Nc3ccc(C(=O)O)cc3)n2)s1	none
CCOc1ccc(C(C(=O)Nc2ccc(F)cc2)N(C(=O)Cn2nnc3ccccc32)C2CC2)cc1 (stereo not given)	Pf growth 48h inconclusive, Pf growth 96h 4.7µM
CN1CCN(Cc2nc3ccccc3c(=O)n2Cc2nc(-c3ccc4ccccc4c3)cs2)CC1	HCV inhibitor 11µM, Pf growth 48h 12µM, Pf growth 96h inconclusive
O=[N+]([O-])c1ccc(N/N=C/c2sc(N3CCOCC3)nc2-c2ccccc2)c(S(=O)(=O)Nc2ccc(Cl)cc2)c1	HCV inhibitor 2.5µM, Pf growth 48h inconclusive, Pf growth 96h inconclusive
Cc1nnc(SCC(=O)Nc2sc3c(c2C#N)CCCC3)[nH]c1=O	Pf growth 96h 14.7µM
CCN(c1ccccc1)S(=O)(=O)c1ccc(NC(=O)c2ccco2)cc1	Pf growth 48h 10.4µM
O=C(CSc1nncs1)NCc1ccc(F)cc1	none
CCn1cc(CNCc2cn(C)nc2-c2ccc(C3CCCCC3)cc2)cn1	Pf growth 48h inconclusive
Cc1ccc(S(=O)(=O)N2C[C@H]3C(=O)C[C@@H](c4ccccc4)N(S(=O)(=O)c4ccc(C)cc4)[C@H]3C[C@H]2c2ccc(Cl)cc2)cc1	none (no result: HCV inhibitor, Pf growth 48h, Pf growth 96h)
Cc1cc(F)ccc1N1CCC(N2CCN(CCC(C)C)C(CCO)C2)CC1 (stereo not given)	HCV inhibitor 10µM, Pf growth 48h inconclusive
CCCCCC(=O)O[C@]1(C(C)=O)CC[C@H]2[C@@H]3CCC4=CC(=O)CC[C@]4(C)[C@H]3CC[C@@]21C	HCV inhibitor inconclusive, Pf growth 48h 1.04µM, Pf growth 96h 0.828µM
Cc1cc(-c2ccc(C(C)C)c(S(=O)(=O)Nc3cc(C)on3)c2)on1	Pf growth 96h 13µM
O=C(COC(=O)c1ccc(F)c(S(=O)(=O)N2CCOCC2)c1)NCc1ccccc1	none (no result: Pf growth 48h, Pf growth 96h)
Cc1ccc(SCC(=O)N2CCN(S(=O)(=O)c3cccs3)CC2)cc1	none (no result: Pf growth 48h, Pf growth 96h)
CCc1ccc(-c2cc(C)no2)cc1S(=O)(=O)N1CCN(c2ccc(C(C)=O)cc2)CC1	HCV inhibitor 6.3µM, Pf growth 48h inconclusive
COCCCNC(=O)CC1C[C@H](C(=O)N2CCOCC2)[C@@]2(C)c3[nH]c4ccc(OC)cc4c3CCN2C1=O (stereo not given in full)	none (no result: Pf growth 48h, Pf growth 96h)
CCC1(CC)NC(=O)N(CC(=O)Nc2ccc(S(=O)(=O)N3CCOCC3)cc2)C1=O	none
O=C(CN(Cc1ccccc1)C(=O)c1csnn1)NCc1ccccc1	none
COC(=O)[C@H](CC(C)C)NS(=O)(=O)N(Cc1ccccc1)[C@@H](CC(C)C)C(=O)OC	Pf growth 48h 8.28µM, Pf growth 96h inconclusive
OCC1(Cc2ccccc2)CCCN(Cc2cn[nH]c2-c2ccccc2)C1 (stereo not given)	Pf growth 96h inconclusive
COc1ccc(-c2noc(CCC(=O)Nc3ccc(C)c(C)c3)n2)cc1	HCV inhibitor inconclusive (no result: Pf growth 96h)
Cc1cc(C)n2nc(C(=O)OCC(=O)N3CC(C)CC(C)C3)nc2n1 (stereo not given)	none
Cc1ccn2c(Nc3ccc4c(c3)OCO4)c(-c3ccc(O)cc3)nc2c1	Pf growth 48h inconclusive, Pf growth 96h 12µM
CC1(C)CC(=O)C(N=Nc2ccc(S(=O)(=O)N3CCOCC3)cc2)=C(O)C1	none
CCc1noc(C)c1C(=O)OCC(=O)NC(C)c1ccccc1 (stereo not given)	none
CCSc1nnc(NC(=O)CCCOc2ccc(C)cc2)s1	Pf growth 96h inconclusive
Cc1ccc(C)c2nc3sc(C(=O)O)cc3cc12	none
COCCNC(=O)CCC1CCN(Cc2cccc(Oc3ccccc3)c2)CC1	Pf growth 96h inconclusive
CCc1ccc(-c2cc(C)no2)cc1S(=O)(=O)N1CCC(C)CC1	Pf growth 96h inconclusive
